Measured values reported in PubChem BioAssay AID1159580 (chemical genetic matrix, 2015).
The whole screen tested about 5,500 compounds, of which about 2,000 (36%) were called active. About 18% were inconclusive and are not listed. The list shows a part of the results. A number with no mark means an inactive call. No stated cut-off is given here; in the data, active means normalized growth mostly below about 0.91 (no sharp cut-off); inconclusive means no clear call, values can overlap the other calls; inactive means mostly above about 0.92.

Test: chemical genetic growth profiling, strain panel (AID 1159580);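 further: tested at 20 µM; growth read once vehicle control cultures reached saturation at 30 °C; 1 = growth at the plate median or of vehicle wells; lower values mean less growth of the strain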
Conditions: S. cerevisiae deletion strains, growth OD

Q: Which normalized growth (locus YAL021C, strain ccr4, active compounds read low) does the source give for O=c1c(O)c(-c2ccc(O)c(O)c2)oc2c(O[C@@H]3O[C@H](CO)[C@H](O)[C@@H](O)[C@H]3O)c(O)cc(O)c12 here?
A: The normalized growth was 1.01.

Q: And the normalized growth (locus YAL026C, strain drs2, active compounds read low)?
A: The normalized growth was 1.03.

Q: What about the normalized growth (locus YAL030W, strain snc1, active compounds read low) of the same compound?
A: The normalized growth was 1.01.

Q: And the normalized growth (locus YBL061C, strain skt5, active compounds read low)?
A: Its normalized growth is 1.01.

Q: And the normalized growth (locus YBR009C, strain hhf1, active compounds read low)?
A: Its normalized growth is 1.02.

Q: What about the normalized growth (locus YBR023C, strain chs3, active compounds read low) of the same compound?
A: The normalized growth was 1.03.

Q: And the normalized growth (locus YBR171W, strain sec66, active compounds read low)?
A: Its normalized growth is 1.02.

Q: And the normalized growth (locus YBR231C, strain swc5, active compounds read low)?
A: Its normalized growth is 1.01.

Q: And the normalized growth (locus YBR279W, strain paf1, active compounds read low)?
A: Its normalized growth is 1.01.

Q: And the normalized growth (locus YCL011C, strain gbp2, active compounds read low)?
A: Its normalized growth is 1.03.

Q: What about the normalized growth (locus YCL016C, strain dcc1, active compounds read low) of the same compound?
A: The normalized growth was 1.02.

Q: And the normalized growth (locus YCL061C, strain MRC1, active compounds read low)?
A: The normalized growth was 1.

Q: What about the normalized growth (locus YCL069W, strain vba3, active compounds read low) of the same compound?
A: The normalized growth was 1.03.

Q: What about the normalized growth (locus YCR088W, strain abp1, active compounds read low) of the same compound?
A: Its normalized growth is 1.

Q: And the normalized growth (locus YDL005C, strain med2, active compounds read low)?
A: The normalized growth was 1.

Q: What about the normalized growth (locus YDL040C, strain nat1, active compounds read low) of the same compound?
A: The normalized growth was 1.01.

Q: And the normalized growth (locus YDR001C, strain nth1, active compounds read low)?
A: The normalized growth was 1.02.

Q: What about the normalized growth (locus YDR069C, strain doa4, active compounds read low) of the same compound?
A: The normalized growth was 1.03.

Q: What about the normalized growth (locus YDR137W, strain rgp1, active compounds read low) of the same compound?
A: The normalized growth was 0.988.

Q: And the normalized growth (locus YDR159W, strain sac3, active compounds read low)?
A: The normalized growth was 0.997.

Q: What about the normalized growth (locus YDR195W, strain ref2) of the same compound?
A: The normalized growth was 0.965.

Q: And the normalized growth (locus YDR297W, strain sur2, active compounds read low)?
A: Its normalized growth is 1.03.

Q: And the normalized growth (locus YDR334W, strain swr1, active compounds read low)?
A: Its normalized growth is 1.02.

Q: What about the normalized growth (locus YDR335W, strain msn5, active compounds read low) of the same compound?
A: The normalized growth was 1.02.

Q: What about the normalized growth (locus YDR392W, strain spt3, active compounds read low) of the same compound?
A: The normalized growth was 0.978.

Q: And the normalized growth (locus YEL003W, strain gim4, active compounds read low)?
A: Its normalized growth is 1.02.

Q: What about the normalized growth (locus YEL037C, strain rad23, active compounds read low) of the same compound?
A: The normalized growth was 1.01.

Q: And the normalized growth (locus YEL061C, strain CIN8 (second series), active compounds read low)?
A: Its normalized growth is 1.03.

Q: What about the normalized growth (locus YER015W, strain faa2, active compounds read low) of the same compound?
A: The normalized growth was 1.

Q: And the normalized growth (locus YER016W, strain bim1, active compounds read low)?
A: The normalized growth was 1.01.

Q: What about the normalized growth (locus YER111C, strain swi4, active compounds read low) of the same compound?
A: Its normalized growth is 1.01.

Q: And the normalized growth (locus YER155C, strain BEM2 (second series), active compounds read low)?
A: Its normalized growth is 1.04.

Q: What about the normalized growth (locus YFR010W, strain ubp6, active compounds read low) of the same compound?
A: Its normalized growth is 1.01.

Q: And the normalized growth (locus YGL167C, strain pmr1, active compounds read low)?
A: Its normalized growth is 1.02.

Q: And the normalized growth (locus YGL173C, strain kem1, active compounds read low)?
A: The normalized growth was 1.02.

Q: What about the normalized growth (locus YGL227W, strain vid30, active compounds read low) of the same compound?
A: The normalized growth was 0.999.

Q: What about the normalized growth (locus YGL240W, strain doc1, active compounds read low) of the same compound?
A: The normalized growth was 1.01.

Q: And the normalized growth (locus YGL253W, strain hxk2, active compounds read low)?
A: The normalized growth was 1.02.

Q: What about the normalized growth (locus YHR013C, strain ard1, active compounds read low) of the same compound?
A: Its normalized growth is 1.02.

Q: What about the normalized growth (locus YHR027C, strain rpn1, active compounds read low) of the same compound?
A: The normalized growth was 0.998.

Q: What about the normalized growth (locus YHR030C, strain SLT2, active compounds read low) of the same compound?
A: Its normalized growth is 0.895.

Q: What about the normalized growth (locus YHR079C, strain IRE1, active compounds read low) of the same compound?
A: Its normalized growth is 0.886.

Q: What about the normalized growth (locus YHR142W, strain chs7, active compounds read low) of the same compound?
A: The normalized growth was 1.04.

Q: And the normalized growth (locus YJL092W, strain hpr5, active compounds read low)?
A: Its normalized growth is 1.01.

Q: What about the normalized growth (locus YJL095W, strain BCK1 (second series), active compounds read low) of the same compound?
A: The normalized growth was 1.01.

Q: And the normalized growth (locus YJL095W, strain BCK1, active compounds read low)?
A: The normalized growth was 0.895.

Q: And the normalized growth (locus YJL115W, strain asf1, active compounds read low)?
A: Its normalized growth is 1.

Q: And the normalized growth (locus YJL129C, strain trk1, active compounds read low)?
A: The normalized growth was 1.

Q: What about the normalized growth (locus YJL154C, strain vps35, active compounds read low) of the same compound?
A: The normalized growth was 1.02.

Q: And the normalized growth (locus YJL164C, strain tpk1, active compounds read low)?
A: The normalized growth was 1.03.

Q: And the normalized growth (locus YJL166W, strain qcr8, active compounds read low)?
A: Its normalized growth is 1.04.

Q: And the normalized growth (locus YJL187C, strain SWE1, active compounds read low)?
A: The normalized growth was 1.03.

Q: What about the normalized growth (locus YJR066W, strain TOR1, active compounds read low) of the same compound?
A: Its normalized growth is 0.914.

Q: And the normalized growth (locus YKL160W, strain elf1, active compounds read low)?
A: The normalized growth was 1.

Q: What about the normalized growth (locus YKR026C, strain gcn3, active compounds read low) of the same compound?
A: The normalized growth was 1.01.

Q: And the normalized growth (locus YKR091W, strain srl3, active compounds read low)?
A: Its normalized growth is 1.02.

Q: What about the normalized growth (locus YLL001W, strain dnm1, active compounds read low) of the same compound?
A: The normalized growth was 0.989.

Q: What about the normalized growth (locus YLL026W, active compounds read low) of the same compound?
A: Its normalized growth is 1.01.

Q: And the normalized growth (locus YLL041C, strain sdh2, active compounds read low)?
A: Its normalized growth is 1.02.

Q: What about the normalized growth (locus YLR027C, strain aat2, active compounds read low) of the same compound?
A: Its normalized growth is 1.03.

Q: What about the normalized growth (locus YLR113W, strain HOG1, active compounds read low) of the same compound?
A: The normalized growth was 0.834 (active).

Q: And the normalized growth (locus YLR221C, strain rsa3, active compounds read low)?
A: The normalized growth was 1.

Q: And the normalized growth (locus YLR258W, strain gsy2, active compounds read low)?
A: Its normalized growth is 1.01.

Q: And the normalized growth (locus YLR262C, strain YPT6 (second series), active compounds read low)?
A: Its normalized growth is 1.06.

Q: And the normalized growth (locus YLR320W, strain mms22, active compounds read low)?
A: The normalized growth was 1.01.

Q: And the normalized growth (locus YLR342W, strain FKS1, active compounds read low)?
A: Its normalized growth is 1.02.

Q: And the normalized growth (locus YLR357W, strain rsc2, active compounds read low)?
A: The normalized growth was 0.988.

Q: And the normalized growth (locus YLR370C, strain arc18, active compounds read low)?
A: The normalized growth was 1.02.

Q: And the normalized growth (locus YLR384C, strain iki3, active compounds read low)?
A: Its normalized growth is 1.

Q: And the normalized growth (locus YML120C, strain ndi1, active compounds read low)?
A: The normalized growth was 1.01.

Q: What about the normalized growth (locus YMR058W, strain fet3, active compounds read low) of the same compound?
A: Its normalized growth is 1.01.

Q: What about the normalized growth (locus YMR125W, strain sto1, active compounds read low) of the same compound?
A: The normalized growth was 1.

Q: And the normalized growth (locus YMR129W, active compounds read low)?
A: Its normalized growth is 1.01.

Q: What about the normalized growth (locus YMR205C, strain PFK2, active compounds read low) of the same compound?
A: The normalized growth was 1.02.

Q: And the normalized growth (locus YMR231W, strain pep5, active compounds read low)?
A: The normalized growth was 1.

Q: And the normalized growth (locus YNL071W, strain lat1, active compounds read low)?
A: The normalized growth was 1.03.

Q: What about the normalized growth (locus YNL183C, strain NPR1, active compounds read low) of the same compound?
A: Its normalized growth is 0.913.

Q: What about the normalized growth (locus YNL209W, strain ssb2, active compounds read low) of the same compound?
A: The normalized growth was 1.02.

Q: What about the normalized growth (locus YNL248C, strain rpa49, active compounds read low) of the same compound?
A: The normalized growth was 0.988.

Q: What about the normalized growth (locus YNL322C, strain KRE1 (second series), active compounds read low) of the same compound?
A: Its normalized growth is 1.

Q: And the normalized growth (locus YNR049C, strain mso1, active compounds read low)?
A: The normalized growth was 1.02.

Q: What about the normalized growth (locus YOR001W, strain rrp6, active compounds read low) of the same compound?
A: Its normalized growth is 1.01.

Q: What about the normalized growth (locus YOR070C, strain gyp1, active compounds read low) of the same compound?
A: The normalized growth was 1.01.

Q: What about the normalized growth (locus YOR080W, strain dia2, active compounds read low) of the same compound?
A: Its normalized growth is 1.01.

Q: And the normalized growth (locus YOR083W, strain WHI5, active compounds read low)?
A: Its normalized growth is 1.03.

Q: What about the normalized growth (locus YOR106W, strain vam3, active compounds read low) of the same compound?
A: Its normalized growth is 1.01.

Q: And the normalized growth (locus YOR231W, strain MKK1, active compounds read low)?
A: The normalized growth was 0.91.

Q: And the normalized growth (locus YOR265W, strain rbl2, active compounds read low)?
A: Its normalized growth is 1.04.

Q: And the normalized growth (locus YOR270C, strain vph1, active compounds read low)?
A: The normalized growth was 1.11.

Q: What about the normalized growth (locus YOR290C, strain snf2, active compounds read low) of the same compound?
A: The normalized growth was 1.03.

Q: What about the normalized growth (locus YPL051W, strain arl3, active compounds read low) of the same compound?
A: The normalized growth was 1.01.

Q: And the normalized growth (locus YPL078C, strain atp4, active compounds read low)?
A: The normalized growth was 1.01.

Q: And the normalized growth (locus YPL106C, strain sse1, active compounds read low)?
A: Its normalized growth is 0.971.

Q: What about the normalized growth (locus YPL240C, strain hsp82, active compounds read low) of the same compound?
A: Its normalized growth is 1.02.

Q: What about the normalized growth (locus YPL256C, strain CLN2, active compounds read low) of the same compound?
A: The normalized growth was 0.868.
